# HEK293 cAMP cs: counter-screen for TSHR agonists: cAMP increase in parental HEK293; parental HEK293 CNG cAMP sensor, membrane potential fluorescence; Potency, µM (titrated, usually from 57.1 µM), inactives show at the highest dose activation, actives largely listed as activators; 2.5% of 73,000 active; AID 938; also: % of control where 0% means no effect; nearly all actives have a fitted effect of over 55% in size
#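 Parental HEK 293 cells stably expressing a modified CNG channel (no TSHR) report cAMP rise as membrane depolarization. Membrane potential dye with 100 uM RO 20-1724 was loaded for 60 min at room temperature, then compound added for 30 min; fluorescence read at 590 nm.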
# GBA activity: modulators of human glucocerebrosidase | P04062 | purified enzyme, resorufin glucoside fluorescence (screen aimed at inhibitors), 20 min | Potency, µM | 1.1% of 48,000 active | AID 360; in the data active = potency below about 15 µM; inconclusive = mostly about 16 µM to 33 µM;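 also: the screen sought inhibitors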
#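 Wild-type enzyme at 0.2 nM final in 50mM citric acid/KH2PO4, 10mM sodium taurocholate, 0.01% tween-20, pH 5.9, with resorufin beta-D-glucopyranoside at 30 uM final. Compounds titrated, 20 min at RT, red fluorescence read; AC50 from titration.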
# TSHR agonist: TSH receptor (human) agonism; Potency, µM (doses to about 57.1 µM), without a hit: at the top dose activation, actives largely listed as activators; HEK293-CNG-TSHR cells (CNG channel as cAMP sensor), membrane potential dye, cAMP; 0.48% of 73,000 active; active = well fitted activation curve with a large enough effect in the main read-out, with a control signal flat, not every such curve was filed as active; inconclusive = small, poorly fitted or top-dose-only effect, or a change in a side signal; inactive = no such curve, though single readings can be large or run the other way; % of control where 0% means no effect;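 also: the control signal comes from parental cells without the receptor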
#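 cAMP rise detected as CNG-channel membrane depolarization by fluorescent dye (emission 590 nm), 30 min after compound, following 60 min dye loading containing 100 uM RO 20-1724 at room temperature. Cells: TSHR/CNG HEK 293, with parental CNG HEK 293 as control.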
# PK Bst: modulators of Bacillus stearothermophilus pyruvate kinase; purified pyruvate kinase, luminescence ATP production; ribose 5-phosphate activator present at AC10; Potency, µM; 1.2% of 51,000 active; AID 361; in the data active = potency below about 11 µM; inconclusive = mostly about 12 µM to 25 µM;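 the screen sought inhibitors and activators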;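 also: scaled between full activation by ribose 5 phosphate and full inhibition by luteolin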
# Luciferase inh: inhibitors of firefly luciferase; AID 411; P08659; 2.2% of 72,000 active; Potency, µM (top dose mostly 57.1 µM), inactives show top-dose activity change, negative = inhibition, actives largely listed as inhibitors; purified firefly luciferase, luminescence, 8 min; also: % is scaled to controls: 0 for no effect and ±100 for the full control effect; nearly all actives have a fitted effect of over 40% in size
# Target sequence (P08659 whole entry, looked up): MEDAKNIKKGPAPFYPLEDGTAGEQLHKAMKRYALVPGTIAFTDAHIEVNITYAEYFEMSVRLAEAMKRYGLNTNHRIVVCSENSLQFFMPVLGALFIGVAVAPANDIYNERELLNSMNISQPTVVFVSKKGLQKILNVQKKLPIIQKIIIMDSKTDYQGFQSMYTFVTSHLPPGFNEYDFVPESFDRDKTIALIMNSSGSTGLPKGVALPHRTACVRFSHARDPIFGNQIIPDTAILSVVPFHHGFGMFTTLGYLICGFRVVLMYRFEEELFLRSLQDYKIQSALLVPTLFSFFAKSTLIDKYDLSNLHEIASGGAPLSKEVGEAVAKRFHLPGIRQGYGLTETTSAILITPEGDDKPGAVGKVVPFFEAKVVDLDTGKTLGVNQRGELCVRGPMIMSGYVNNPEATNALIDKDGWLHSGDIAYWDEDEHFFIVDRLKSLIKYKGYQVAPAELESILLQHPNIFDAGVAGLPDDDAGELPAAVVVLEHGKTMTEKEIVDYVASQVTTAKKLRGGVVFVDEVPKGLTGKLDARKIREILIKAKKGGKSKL
#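 Titration-based qHTS; buffer 50 mM imidazole pH 7.2, 50 mM KCl, 7 mM MgCl2, 10 uM ATP, 0.01% Tween 20, 0.05% BSA; luciferase/luciferin detector mix added after compound; 8 min, ambient; luminescence.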
# ERK AVP inh: inhibitors of vasopressin-stimulated ERK signaling pathway | Potency, µM (titrated, usually from 57.5 µM), inactives show at the highest dose activity, negative = inhibition, actives largely listed as inhibitors | 0.99% of 72,000 active | HEK293-V1b, vasopressin-stimulated pERK AlphaScreen; also: % is scaled to controls: 0 for no effect and ±100 for the full control effect; nearly all actives have a fitted effect of over 55% in size
#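 Overnight-seeded V1b-HEK293 cells in 1% FBS got compound, then vasopressin (25 nM final, 5 min, 37C), then lysis buffer. AlphaScreen detection of phospho-ERK; activity normalized to basal and full-stimulation controls.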
# Active calls of the source: *; i = inactive; u = inconclusive; x = no result shown; [ ] = another dose, or the depositor's remark. Only some compounds are listed: those with a hit (about 6.1% of all), similar ones and a draw of the others. Unless noted, calls follow the shape of the dose curve; as a rule, active = well fitted curve in the direction sought with a large enough effect; inconclusive = small, poorly fitted or top-dose-only effect, or another doubt; inactive = no such curve, though single readings can be large; an effect the other way counts as inactive or inconclusive. Potency is read from the fitted curve at half-maximal effect.
SMILES,HEK293 cAMP cs,GBA activity,TSHR agonist,PK Bst,Luciferase inh,ERK AVP inh
N#Cc1nc(Cc2cccc3ccccc23)oc1NCCCn1ccnc1,-12.1%,12.8*,0.8%,u,-1.9%,-27.9%
CCC(=O)Nc1ccc2oc(-c3cccc(C)c3)nc2c1,4.2%,x,-6.4%,2.08*,2.51µM*,-13.0%
Cc1nc2cnc(Oc3ccccc3)nc2n(C)c1=O,u,x,u,x,0.0%[11.4 µM],u
COc1ccc(-c2cc(C(=O)N3CCN(c4ccccn4)CC3)c3ccccc3n2)cc1,8.2%,>76.9,x,2.16*,1.26µM*,10µM*
COC(=O)C/C=C\[C@@H](C)[C@@H](/C=N\O[C@@H](C)c1cc(-c2c(C)cc(C)cc2C)no1)OC,25.9%[11.4 µM],x,x,x,0.7%[11.4 µM],10.4%[11.5 µM]
COc1ccc(-c2nc(C#N)c(NC(C)c3ccccc3)o2)cc1OC (stereo not given),-13.4%,>76.9,21.3%,>57,-2.3%,15.8µM*
C[C@@H](N)/C(N)=N/O,2.1%[11.4 µM],x,-1.6%[11.4 µM],x,1.3%[11.4 µM],-0.1%[11.5 µM]
O=S(=O)(Nc1ccc2nc(-c3ccc(Br)o3)[nH]c2c1)c1ccccc1,u,>76.9,u,>11.4,-13.3%,-15.9%
Cn1c2ccccc2c2ncn(CCCN3CCOCC3)c(=O)c21,-5.8%,>76.9,8.2%[11.4 µM],9.71*,-0.8%,-0.4%
CN(c1ccc(OCc2nnc(-c3ccccc3)o2)cc1)S(=O)(=O)c1ccccc1,15.8µM*,>76.9,u,>57,0.8%,22.8%
Cn1c2ccc(F)cc2c2ncn(CCN3CCOCC3)c(=O)c21,-11.2%,>76.9,3.1%,x,0.0%,-4.2%
COC(=O)[C@@]1(Cc2ccc(F)cc2)[C@H]2c3cc(C(=O)N4CCCC4)n(CCc4c[nH]c5cc(F)ccc45)c3C[C@H]2CN1C(=O)c1ccccc1,6.9%,x,-0.6%,x,x,-3.0%
CCOc1ccc(OCc2cccc(C(=O)N3CCCC3)c2)cc1,12.1%,>76.9,21.2%,u,12.6µM*,-9.3%
C[C@@H]1C=C[C@](Cc2ccccc2)(C(=O)NCC2CC2)N1C(=O)c1ccccc1,15.8µM*,x,u,x,x,19.8%
CCCn1c(=O)c2ccccc2n2c(SCCOc3ccc(C)cc3)nnc12,20µM*,>76.9,u,x,-3.2%,6.6%
COc1ccc(Nc2nc(C)c3ccccc3n2)cc1,4.0%,>76.9,5.1%,u,u,u
CCC1Oc2ccc(C)cc2N(CC(=O)N(Cc2cccnc2)Cc2ccc(C)o2)C1=O (stereo not given),u,i,u,>57,-4.2%,-23.4%
CCC/C=C(\CCC)C(NC(=O)c1ccccc1)c1ccccc1 (stereo not given),u,x,u,x,x,4.9%
O=C(Nc1cccc(-c2nc3ccccc3[nH]2)c1)c1cccc(NC(=O)c2ccco2)c1,8.2%,i,0.4%,>57,-21.7%,u
Cc1ccc(S(=O)(=O)NCCc2ccncc2)cc1,8.3%,x,2.1%,x,0.4%,-9.8%
CC(C)CCn1nnnc1C(c1ccc(F)cc1)N1CCN(C(=O)c2ccco2)CC1 (stereo not given),15.7%,>76.9,16.7%,>57,-1.0%,-13.1%
O=C(OCc1c(Cl)nc2sccn12)c1cc2c(s1)CCCC2,12.6µM*,>76.9,u,>57,1.6%,-1.2%
Cc1cc(C)n(-c2nc3ccccc3c(=O)n2OCC(=O)Nc2c(C)cccc2C)n1,26.6%,>76.9,12.6µM*,>57,2.4%,u
O=C1c2ccccc2-c2ccc(N(Cc3ccc(Br)cc3)Cc3ccc(Br)cc3)cc21,13.6%[11.4 µM],x,3.9%[11.4 µM],x,0.4%[11.4 µM],3.98µM*
O=C(NCC1CCCO1)c1cc(-c2ccco2)nc2ccccc12 (stereo not given),20.8%,>76.9,18.1%,>57,-3.4%,3.8%
SMILES,HEK293 cAMP cs,GBA activity,TSHR agonist,PK Bst,Luciferase inh,ERK AVP inh
Nc1c(-c2ccccc2)n[nH]c1-c1ccccc1,-17.8%,>76.9,-19.5%,x,u,-18.7%
NC(=O)c1ccccc1N/C=C/C(=O)c1ccccc1,6.4%,>76.9,-1.2%,2.47*,3.16µM*,6.4%
Cc1ccc2c(c1)N(CC(=O)NCC1COc3ccccc3O1)C(=O)CO2 (stereo not given),-48.9%,x,u,x,-0.3%,x
Cc1cc(C)n(CCc2nc(-c3cc4ccccc4o3)cs2)n1,15.8µM*,>76.9,u,>57,-2.8%,u
CCOC(=O)c1c(C2CCN(C(=O)OCC)CC2)nc2ccccn12,0.316µM*,x,u,x,0.9%,x
COc1ccc(-c2ccc(-c3noc(-c4ccccc4)n3)c(OC)n2)cc1,17.6%,4.95*,27.9%,>11.4,-4.2%,-22.9%
O=c1cc(-c2ccccc2)nc2nc(CCc3ccccc3)[nH]n12,-1.5%,>76.9,-8.2%,>57,-1.0%,10.9%
O=C(Cn1cnc2ccccc2c1=O)c1ccc2c(c1)OCCO2,15.2%,>76.9,0.2%,x,12.6µM*,-11.8%
Nc1ccn([C@H]2CC[C@@H](CO)O2)c(=O)n1,23.5%,x,-10.5%,x,x,25.1µM*
COCCN(CCOC)S(=O)(=O)c1ccc(C(=O)Nc2nc(C)c(C(C)=O)s2)cc1,5.3%,>76.9,-0.8%,>57,-1.9%,1.2%
O=C(OCc1nnc(-c2ccc(Cl)cc2)o1)c1ccc(=O)n(Cc2ccccc2)n1,17.3%,>76.9,14.1%,9.84*,-0.8%,-12.0%
O=C1CC(c2ccc3c(c2)OCO3)CN1 (stereo not given),4.5%,>76.9,9.3%,>57,0.8%,-7.8%
Cc1ccc(-n2nnc3c(=O)n(CC(=O)OCc4ccccc4)cnc32)cc1,25.1µM*,x,u,x,1.6%,x
COC(=O)c1ccc(COc2ccc3c(C)c(C)c(=O)oc3c2)o1,3.98µM*,x,u,x,-6.4%,-17.9%
CC1=C(C(=O)Nc2ccccc2)C(c2ccco2)C(C#N)=C(SCC(=O)OC(C)C)N1 (stereo not given),20µM*,x,u,x,0.8%,-0.4%
CCn1c(SCc2nc3ccccc3c(=O)[nH]2)nc2ccccc2c1=O,u,>76.9,u,>57,1.5%,7.94µM*
Cc1cc(=O)oc2cc(OC(C)C)ccc12,8.6%,x,3.7%,x,-0.4%,-8.3%
N#C/C(=N\O)c1nc(-c2ccccc2)cs1,x,x,x,>25.6,-2.0%[25.5 µM],x
O=C(COc1ccccc1)Nc1nc2ccccc2[nH]1,6.5%,>76.9,-2.2%,x,20µM*,-22.6%
OCc1ccncc1.OCc1ccncc1.[Cl][Pt]([Cl])([Cl])[Cl],-12.7%[11.4 µM],x,-0.9%[11.4 µM],x,-0.6%[11.4 µM],-10.1%[11.5 µM]
COc1cc2c3cc1Oc1c(OC)c(OC)cc4c1[C@@H](Cc1ccc(O)c(c1)Oc1ccc(cc1)C[C@@H]3N(C)CC2)CN(C)C4,0.6%[11.4 µM],x,14.6%[11.4 µM],x,-1.0%[11.4 µM],-3.2%[11.5 µM]

# Bioassay records: PubChem, National Center for Advancing Translational Sciences (NCATS)
